Reference: ChEMBL document CHEMBL2218924, “A broad activity screen in support of a chemogenomic map for kinase signalling research and drug discovery” (Biochem J, 2013)

Experiments:
[1] = target: T1, Dual specificity mitogen-activated protein kinase kinase 6 (Homo sapiens) (UniProt P52564); details: at 1 µM
T1 sequence (whole entry): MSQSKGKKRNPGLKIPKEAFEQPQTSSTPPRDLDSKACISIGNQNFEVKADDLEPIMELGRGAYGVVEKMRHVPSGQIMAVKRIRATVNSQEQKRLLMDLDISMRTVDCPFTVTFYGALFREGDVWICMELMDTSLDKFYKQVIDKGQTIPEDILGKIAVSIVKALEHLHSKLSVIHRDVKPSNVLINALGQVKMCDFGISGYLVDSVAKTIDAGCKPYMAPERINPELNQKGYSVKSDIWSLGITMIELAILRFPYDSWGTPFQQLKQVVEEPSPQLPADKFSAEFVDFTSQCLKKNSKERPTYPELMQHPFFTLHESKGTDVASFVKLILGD

[2] = target: T1, Dual specificity mitogen-activated protein kinase kinase 6 (Homo sapiens); details: at 10 µM
[3] = target: T2, Dual specificity mitogen-activated protein kinase kinase 7 (Homo sapiens) (UniProt O14733); details: at 1 µM
T2 sequence (whole entry): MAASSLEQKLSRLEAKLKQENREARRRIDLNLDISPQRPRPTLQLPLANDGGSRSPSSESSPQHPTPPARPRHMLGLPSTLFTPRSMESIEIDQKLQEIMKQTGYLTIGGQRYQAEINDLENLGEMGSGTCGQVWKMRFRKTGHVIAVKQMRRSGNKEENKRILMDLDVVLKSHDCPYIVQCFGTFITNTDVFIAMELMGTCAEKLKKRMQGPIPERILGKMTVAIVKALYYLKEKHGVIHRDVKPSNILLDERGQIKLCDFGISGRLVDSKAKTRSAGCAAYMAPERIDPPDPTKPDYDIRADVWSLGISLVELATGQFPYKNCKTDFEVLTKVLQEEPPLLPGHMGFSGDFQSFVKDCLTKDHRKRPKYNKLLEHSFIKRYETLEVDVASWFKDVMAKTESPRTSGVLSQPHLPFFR

[4] = target: T2, Dual specificity mitogen-activated protein kinase kinase 7 (Homo sapiens); details: at 10 µM
[5] = target: Myosin light chain kinase, smooth muscle (Homo sapiens) (UniProt Q15746); details: at 1 µM
[6] = target: Myosin light chain kinase, smooth muscle (Homo sapiens) (UniProt Q15746); details: at 10 µM
[7] = target: Mitogen-activated protein kinase kinase kinase 9 (Homo sapiens) (UniProt P80192); details: at 1 µM
[8] = target: Mitogen-activated protein kinase kinase kinase 9 (Homo sapiens) (UniProt P80192); details: at 10 µM
[9] = target: Ribosomal protein S6 kinase alpha-5 (Homo sapiens) (UniProt O75582); details: at 1 µM
[10] = target: Ribosomal protein S6 kinase alpha-5 (Homo sapiens) (UniProt O75582); details: at 10 µM
[11] = target: T3, Serine/threonine-protein kinase 4 (Homo sapiens) (UniProt Q13043); details: at 1 µM
T3 sequence (whole entry): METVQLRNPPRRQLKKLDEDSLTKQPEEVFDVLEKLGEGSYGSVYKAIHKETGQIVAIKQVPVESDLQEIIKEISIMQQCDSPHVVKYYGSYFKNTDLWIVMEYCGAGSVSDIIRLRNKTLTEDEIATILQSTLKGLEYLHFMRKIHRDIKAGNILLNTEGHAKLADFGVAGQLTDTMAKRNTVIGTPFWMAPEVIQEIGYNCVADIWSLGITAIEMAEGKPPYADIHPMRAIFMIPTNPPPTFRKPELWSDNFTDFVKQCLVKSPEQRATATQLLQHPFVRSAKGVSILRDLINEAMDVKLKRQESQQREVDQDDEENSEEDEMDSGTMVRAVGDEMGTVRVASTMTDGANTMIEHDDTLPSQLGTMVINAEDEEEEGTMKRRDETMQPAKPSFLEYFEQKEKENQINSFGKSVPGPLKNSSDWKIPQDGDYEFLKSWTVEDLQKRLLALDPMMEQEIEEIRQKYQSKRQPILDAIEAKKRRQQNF

[12] = target: T3, Serine/threonine-protein kinase 4 (Homo sapiens); details: at 10 µM
[13] = target: Serine/threonine-protein kinase MRCK beta (Homo sapiens) (UniProt Q9Y5S2); details: at 1 µM
[14] = target: Serine/threonine-protein kinase MRCK beta (Homo sapiens) (UniProt Q9Y5S2); details: at 10 µM
[15] = target: Ribosomal protein S6 kinase alpha-4 (Homo sapiens) (UniProt O75676); details: at 1 µM
[16] = target: Ribosomal protein S6 kinase alpha-4 (Homo sapiens) (UniProt O75676); details: at 10 µM
[17] = target: SRSF protein kinase 3 (Homo sapiens) (UniProt Q9UPE1); details: at 1 µM
[18] = target: SRSF protein kinase 3 (Homo sapiens) (UniProt Q9UPE1); details: at 10 µM
[19] = target: Serine/threonine-protein kinase MRCK alpha (Homo sapiens) (UniProt Q5VT25); details: at 1 µM
[20] = target: Serine/threonine-protein kinase MRCK alpha (Homo sapiens) (UniProt Q5VT25); details: at 10 µM

Serine/threonine-protein kinase MRCK alpha (Homo sapiens), sequence (Q5VT25 whole entry): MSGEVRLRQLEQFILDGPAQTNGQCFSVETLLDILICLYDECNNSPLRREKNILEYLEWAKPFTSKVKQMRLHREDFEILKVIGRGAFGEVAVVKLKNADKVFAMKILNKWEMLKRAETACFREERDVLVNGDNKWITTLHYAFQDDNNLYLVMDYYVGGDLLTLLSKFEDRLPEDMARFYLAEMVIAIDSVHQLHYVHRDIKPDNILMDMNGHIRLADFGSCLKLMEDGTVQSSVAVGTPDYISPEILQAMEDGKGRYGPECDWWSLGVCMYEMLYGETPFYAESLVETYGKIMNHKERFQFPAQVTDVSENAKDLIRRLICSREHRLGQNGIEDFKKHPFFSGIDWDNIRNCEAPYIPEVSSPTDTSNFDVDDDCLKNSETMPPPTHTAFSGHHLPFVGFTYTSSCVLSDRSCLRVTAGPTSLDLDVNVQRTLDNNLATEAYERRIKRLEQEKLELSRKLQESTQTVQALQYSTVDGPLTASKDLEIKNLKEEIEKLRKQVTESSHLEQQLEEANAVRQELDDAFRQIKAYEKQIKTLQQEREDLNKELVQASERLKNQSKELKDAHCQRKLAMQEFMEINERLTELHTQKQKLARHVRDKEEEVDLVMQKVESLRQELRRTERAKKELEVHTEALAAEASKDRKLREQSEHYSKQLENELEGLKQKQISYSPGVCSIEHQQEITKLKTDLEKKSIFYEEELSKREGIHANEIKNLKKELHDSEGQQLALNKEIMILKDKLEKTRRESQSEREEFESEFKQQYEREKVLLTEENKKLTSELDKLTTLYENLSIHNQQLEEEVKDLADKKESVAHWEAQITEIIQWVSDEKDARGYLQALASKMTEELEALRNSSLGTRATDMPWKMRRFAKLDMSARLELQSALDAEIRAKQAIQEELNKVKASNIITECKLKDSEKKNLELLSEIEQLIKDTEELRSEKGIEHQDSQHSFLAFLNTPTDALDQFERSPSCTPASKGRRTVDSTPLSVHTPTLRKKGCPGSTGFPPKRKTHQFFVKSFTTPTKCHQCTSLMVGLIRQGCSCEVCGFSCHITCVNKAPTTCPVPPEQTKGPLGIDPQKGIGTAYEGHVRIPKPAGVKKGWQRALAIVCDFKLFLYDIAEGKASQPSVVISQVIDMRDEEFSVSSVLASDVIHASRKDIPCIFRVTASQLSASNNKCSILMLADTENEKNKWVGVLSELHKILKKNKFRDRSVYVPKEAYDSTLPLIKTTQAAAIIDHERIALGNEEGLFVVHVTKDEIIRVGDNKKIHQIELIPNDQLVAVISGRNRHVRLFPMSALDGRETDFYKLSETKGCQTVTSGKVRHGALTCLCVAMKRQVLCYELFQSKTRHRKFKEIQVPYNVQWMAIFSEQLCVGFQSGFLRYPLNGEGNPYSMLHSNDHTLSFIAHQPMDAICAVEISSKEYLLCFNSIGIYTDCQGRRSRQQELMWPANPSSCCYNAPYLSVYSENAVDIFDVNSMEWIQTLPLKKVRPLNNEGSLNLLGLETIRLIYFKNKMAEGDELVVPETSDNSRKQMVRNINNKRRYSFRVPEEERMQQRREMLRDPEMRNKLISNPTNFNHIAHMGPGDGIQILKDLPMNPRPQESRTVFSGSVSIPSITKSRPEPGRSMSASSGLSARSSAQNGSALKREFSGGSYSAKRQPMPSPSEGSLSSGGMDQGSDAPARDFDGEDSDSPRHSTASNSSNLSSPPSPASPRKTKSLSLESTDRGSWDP
Serine/threonine-protein kinase MRCK beta (Homo sapiens), sequence (Q9Y5S2 whole entry): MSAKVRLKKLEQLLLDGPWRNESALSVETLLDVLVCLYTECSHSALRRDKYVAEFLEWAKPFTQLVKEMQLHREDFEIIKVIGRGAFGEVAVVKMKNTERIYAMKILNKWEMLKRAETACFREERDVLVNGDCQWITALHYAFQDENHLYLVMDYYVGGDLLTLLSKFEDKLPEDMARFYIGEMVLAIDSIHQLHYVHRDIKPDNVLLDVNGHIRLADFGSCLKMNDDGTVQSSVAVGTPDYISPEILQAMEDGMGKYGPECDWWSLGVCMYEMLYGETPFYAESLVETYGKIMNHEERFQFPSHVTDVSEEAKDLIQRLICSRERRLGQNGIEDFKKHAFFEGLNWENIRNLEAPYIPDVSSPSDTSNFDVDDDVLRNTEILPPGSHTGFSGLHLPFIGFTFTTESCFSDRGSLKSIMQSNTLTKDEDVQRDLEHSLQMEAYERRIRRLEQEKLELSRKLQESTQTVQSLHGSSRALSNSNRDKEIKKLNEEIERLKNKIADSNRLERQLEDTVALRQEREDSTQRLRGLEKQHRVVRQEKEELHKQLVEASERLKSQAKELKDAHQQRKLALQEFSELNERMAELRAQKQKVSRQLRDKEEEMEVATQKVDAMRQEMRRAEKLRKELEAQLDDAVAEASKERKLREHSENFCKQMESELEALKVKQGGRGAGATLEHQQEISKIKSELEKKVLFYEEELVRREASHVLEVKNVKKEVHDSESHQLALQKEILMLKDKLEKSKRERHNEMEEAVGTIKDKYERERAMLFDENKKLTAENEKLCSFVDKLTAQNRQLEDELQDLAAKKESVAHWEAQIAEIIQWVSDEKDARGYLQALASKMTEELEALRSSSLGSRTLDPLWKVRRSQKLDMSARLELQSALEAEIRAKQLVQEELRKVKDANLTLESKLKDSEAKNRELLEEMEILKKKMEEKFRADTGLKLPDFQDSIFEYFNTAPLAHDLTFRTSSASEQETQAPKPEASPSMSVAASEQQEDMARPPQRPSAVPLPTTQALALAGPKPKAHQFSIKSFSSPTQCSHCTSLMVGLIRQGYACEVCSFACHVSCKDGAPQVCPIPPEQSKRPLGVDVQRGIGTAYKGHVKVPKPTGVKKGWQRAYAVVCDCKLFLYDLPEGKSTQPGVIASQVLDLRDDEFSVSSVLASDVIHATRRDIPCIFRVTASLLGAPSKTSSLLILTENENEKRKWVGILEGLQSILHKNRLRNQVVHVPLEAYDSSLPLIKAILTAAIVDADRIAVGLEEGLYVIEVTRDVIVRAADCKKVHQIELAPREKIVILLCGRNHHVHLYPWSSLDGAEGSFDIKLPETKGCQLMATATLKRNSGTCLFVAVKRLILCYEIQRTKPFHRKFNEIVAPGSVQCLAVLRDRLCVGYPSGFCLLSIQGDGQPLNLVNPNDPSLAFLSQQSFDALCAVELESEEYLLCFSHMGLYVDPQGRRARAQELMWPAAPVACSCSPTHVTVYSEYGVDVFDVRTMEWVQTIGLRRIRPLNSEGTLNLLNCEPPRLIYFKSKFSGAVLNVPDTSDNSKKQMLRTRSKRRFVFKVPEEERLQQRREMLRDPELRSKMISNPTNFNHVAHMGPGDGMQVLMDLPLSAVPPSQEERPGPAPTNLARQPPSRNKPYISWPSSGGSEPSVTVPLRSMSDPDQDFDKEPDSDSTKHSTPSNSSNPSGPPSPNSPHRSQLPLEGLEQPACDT
Mitogen-activated protein kinase kinase kinase 9 (Homo sapiens), sequence (P80192 whole entry, looked up): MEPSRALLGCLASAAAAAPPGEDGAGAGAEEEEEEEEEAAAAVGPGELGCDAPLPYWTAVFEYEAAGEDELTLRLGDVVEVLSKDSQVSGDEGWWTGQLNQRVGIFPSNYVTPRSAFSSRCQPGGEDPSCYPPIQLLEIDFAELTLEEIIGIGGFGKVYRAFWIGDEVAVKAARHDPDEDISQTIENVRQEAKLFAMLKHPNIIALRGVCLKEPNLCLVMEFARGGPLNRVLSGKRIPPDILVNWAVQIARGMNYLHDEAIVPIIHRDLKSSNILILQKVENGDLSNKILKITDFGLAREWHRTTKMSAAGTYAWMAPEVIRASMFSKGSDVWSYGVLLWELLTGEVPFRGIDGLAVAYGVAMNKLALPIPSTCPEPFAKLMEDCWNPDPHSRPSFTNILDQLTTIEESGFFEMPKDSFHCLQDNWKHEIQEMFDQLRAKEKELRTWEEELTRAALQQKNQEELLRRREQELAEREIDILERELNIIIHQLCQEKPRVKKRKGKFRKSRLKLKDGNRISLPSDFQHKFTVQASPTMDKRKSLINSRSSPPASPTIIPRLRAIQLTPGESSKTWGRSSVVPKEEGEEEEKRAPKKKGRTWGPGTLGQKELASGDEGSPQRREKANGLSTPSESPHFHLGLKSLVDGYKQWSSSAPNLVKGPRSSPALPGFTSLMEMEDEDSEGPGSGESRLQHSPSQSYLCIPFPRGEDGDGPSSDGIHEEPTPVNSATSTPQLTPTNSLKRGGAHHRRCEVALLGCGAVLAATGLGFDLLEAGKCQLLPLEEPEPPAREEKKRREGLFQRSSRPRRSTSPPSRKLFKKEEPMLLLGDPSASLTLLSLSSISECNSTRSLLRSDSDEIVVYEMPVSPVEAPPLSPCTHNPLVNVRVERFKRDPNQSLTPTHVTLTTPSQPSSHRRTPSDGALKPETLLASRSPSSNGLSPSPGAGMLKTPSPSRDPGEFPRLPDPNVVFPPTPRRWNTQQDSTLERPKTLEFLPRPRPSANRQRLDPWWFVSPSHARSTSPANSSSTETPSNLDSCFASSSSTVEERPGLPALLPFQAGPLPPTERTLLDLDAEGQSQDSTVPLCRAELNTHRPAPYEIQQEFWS
SRSF protein kinase 3 (Homo sapiens), sequence (Q9UPE1 whole entry): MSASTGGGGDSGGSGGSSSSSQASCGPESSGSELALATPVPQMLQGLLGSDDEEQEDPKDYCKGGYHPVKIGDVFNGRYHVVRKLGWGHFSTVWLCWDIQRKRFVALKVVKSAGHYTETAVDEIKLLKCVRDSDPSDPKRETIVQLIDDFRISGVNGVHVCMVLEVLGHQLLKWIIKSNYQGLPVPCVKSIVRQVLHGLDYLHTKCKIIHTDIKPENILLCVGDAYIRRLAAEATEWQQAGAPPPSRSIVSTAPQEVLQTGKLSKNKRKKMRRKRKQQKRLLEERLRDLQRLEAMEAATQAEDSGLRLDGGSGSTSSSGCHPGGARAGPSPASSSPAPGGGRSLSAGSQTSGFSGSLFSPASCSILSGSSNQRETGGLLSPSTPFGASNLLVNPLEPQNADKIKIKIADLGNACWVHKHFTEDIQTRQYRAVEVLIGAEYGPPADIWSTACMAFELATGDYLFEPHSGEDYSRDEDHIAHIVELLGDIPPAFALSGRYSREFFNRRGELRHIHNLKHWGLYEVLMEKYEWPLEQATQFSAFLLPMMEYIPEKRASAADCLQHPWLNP

SMILES | residual activity [1] [%] | residual activity [2] [%] | residual activity [3] [%] | residual activity [4] [%] | residual activity [5] [%] | residual activity [6] [%] | residual activity [7] [%] | residual activity [8] [%] | residual activity [9] [%] | residual activity [10] [%] | residual activity [11] [%] | residual activity [12] [%] | residual activity [13] [%] | residual activity [14] [%] | residual activity [15] [%] | residual activity [16] [%] | residual activity [17] [%] | residual activity [18] [%] | residual activity [19] [%] | residual activity [20] [%]
N#C/C(=C1/Nc2ccccc2S1)c1ccnc(NCCc2cccnc2)n1 | 84 | 39 | 67 | 42 | 96 | 73 | 48 | 9 | 112 | 68 | 81 | 84 |  |  |  |  |  |  |  | 
NC(=O)Nc1sc(-c2ccc(F)cc2)cc1C(N)=O | 97 | 41 | 96 | 44 | 92 | 31 | 9 | 1 |  |  | 28 | 10 | 80 | 50 | 85 | 46 | 96 | 67 |  | 
CCN(CC)CCNC(=O)c1c(C)[nH]c(/C=C2\C(=O)Nc3ccc(Cl)cc32)c1C | 66 | 46 |  | 81 | 9 | 3 | 24 | 4 | 80 | 31 | 12 | 5 |  |  | 42 | 15 | 98 | 61 |  | 
Nc1ncnc2c1c(-c1ccc(Oc3ccccc3)cc1)cn2C1CCCC1 | 85 | 89 | 95 | 79 | 63 | 45 |  |  | 126 | 67 | 76 | 48 | 90 | 69 | 83 | 59 | 106 | 96 | 107 | 118
O=C1Cc2c([nH]c3ccc(Br)cc23)-c2ccccc2N1 | 100 | 77 | 95 | 62 | 89 | 58 | 22 | 4 |  |  | 44 | 35 | 72 | 52 | 82 | 63 | 98 | 87 |  | 
Nc1ncnc2c1cnn2-c1ccccc1 | 79 | 91 | 97 | 94 | 86 | 84 | 83 | 57 |  |  | 97 |  | 95 | 83 |  | 86 |  | 23 |  | 
O=C1Cc2c([nH]c3ccc([N+](=O)[O-])cc23)-c2ccccc2N1 | 79 | 77 | 73 |  |  |  | 7 | 5 | 108 | 107 | 33 | 30 | 48 | 57 |  |  | 100 | 100 | 60 | 79
O=C1NC(=O)c2c1c1c3ccccc3[nH]c1n1cncc21 | 69 | 21 | 42 | 27 | 11 | 8 | 33 | 12 | 63 | 48 | 40 | 21 | 82 | 79 | 53 | 29 | 82 | 63 | 99 | 90
CC(C)(C)n1nc(Cc2cccc3ccccc23)c2c(N)ncnc21 | 57 | 38 | 98 | 94 | 73 | 87 | 68 | 18 | 120 | 93 | 90 | 58 | 99 | 86 | 95 |  | 116 | 80 | 95 | 119
O=C(c1ccccc1)c1ccc(N2CCOCC2)cc1O | 85 | 79 | 98 | 85 | 88 | 87 |  |  |  | 86 | 111 | 116 | 91 | 82 | 88 | 100 | 113 |  | 100 | 100
O=C(NC(NC(=S)Nc1ccc(F)c([N+](=O)[O-])c1)C(Cl)(Cl)Cl)C(c1ccccc1)c1ccccc1 (stereo not given) | 135 | 80 |  | 96 | 103 | 79 | 102 | 103 |  |  | 92 |  | 97 | 87 | 95 | 94 | 98 |  |  | 
c1ccc(-c2cnc(Nc3ccc(OCCN4CCCC4)cc3)s2)cc1 | 77 | 72 |  |  | 76 | 58 | 74 | 22 | 128 | 106 |  |  | 106 | 109 |  |  | 108 | 78 | 107 | 106
O=C1Nc2ccc(Cl)cc2/C1=C/c1cc(Cl)c(O)c(Cl)c1 | 82 | 38 | 95 | 61 | 39 | 37 | 56 | 18 |  |  | 41 | 12 | 80 | 67 | 84 | 51 | 100 | 71 | 99 | 96
Nc1n[nH]c2nc3ccccc3nc12 | 95 | 84 | 88 | 81 | 95 | 69 | 82 | 41 |  | 86 | 76 | 94 | 86 | 92 |  |  |  |  |  | 
Cn1c2ccccc2c2c3c(c4c5ccccc5n(CCC#N)c4c21)CNC3=O | 0 | 1 | 52 | 34 | 16 | 11 | 2 | 2 | 3 | 2 | 1 | 2 | 74 | 64 | 2 | 5 |  |  |  | 79
O=C(Nc1nc2ccccc2n1CCN1CCOCC1)c1cccc([N+](=O)[O-])c1 | 73 | 137 | 75 | 87 | 78 | 83 | 77 | 75 | 124 |  | 88 | 77 | 88 | 83 |  |  |  |  |  | 
CSc1nc(-c2ccc(F)cc2)c(-c2ccnc(NC(C)c3ccccc3)c2)[nH]1 (stereo not given) | 70 | -2 | 99 | 48 |  | 68 | 99 | 85 |  |  |  |  |  | 89 | 100 | 84 |  | 86 |  | 
O=c1cc(N2CCOCC2)oc2c1ccc1ccccc12 | 92 | 86 | 102 | 94 | 92 | 77 | 96 | 101 | 125 | 103 | 91 | 97 | 95 | 78 |  | 105 |  | 70 | 105 | 99
O=c1cc(N2CCNCC2)oc2c(-c3ccccc3)cccc12 | 92 | 89 | 100 | 79 | 93 | 95 | 88 | 104 |  | 94 | 98 | 99 | 93 | 76 | 93 | 103 | 103 | 89 | 86 | 
O=C(O)/C=C/c1cc(Br)c(Br)c(Br)c1Br | 99 | 84 |  | 71 | 94 | 22 | 93 | 72 |  | 102 | 97 | 97 | 106 | 90 | 102 | 64 | 124 | 100 |  | 
CC(C)[C@H](CO)Nc1nc(Nc2cc(N)cc(Cl)c2)c2ncn(C(C)C)c2n1 | 93 | 78 | 95 |  | 82 | 29 |  |  | 118 | 76 | 82 | 47 | 100 | 90 |  | 51 | 40 | 12 | 122 | 
O=C1NC(=O)C(c2cn(CCCO)c3ncccc23)=C1c1cnccn1 | 85 | 77 | 100 | 99 | 84 | 78 | 75 | 55 |  |  | 77 | 60 |  |  |  |  |  |  |  | 
COc1ccc(COc2ccc(Cc3cnc(N)nc3N)cc2OC)cc1 | 78 | 80 | 113 | 80 |  |  |  |  | 131 | 109 |  | 77 |  |  |  |  | 111 | 82 |  | 
N#C/C(=C\c1ccc(O)c(O)c1)C(=O)NCc1ccccc1 | 89 | 101 | 83 | 68 | 101 | 100 |  |  |  | 57 |  |  | 87 | 82 | 86 | 74 |  | 88 |  | 87
COc1cc2nccc(Oc3ccc(NC(=S)NC(=O)c4ccccc4C)cc3)c2cc1OC | 65 | 71 | 93 | 87 | 67 | 80 | 63 | 41 | 137 | 102 | 81 | 86 | 84 | 67 | 87 | 93 |  |  |  | 124
Fc1ccc(-c2nc3n(c2-c2ccncc2)CCS3)cc1 | 61 | 9 | 82 | 83 |  |  |  |  |  |  |  |  | 99 | 98 | 95 | 85 |  |  |  | 
O=c1c(-c2ccc(F)cc2)c(-c2ccncc2)[nH]n1-c1ccc(Cl)cc1 | 74 | 0 | 77 | 22 |  |  |  |  |  |  |  |  |  |  |  |  |  |  | 119 | 
NC(=O)c1ccc(-c2nc(-c3ccc4c(c3)OCCO4)c(-c3ccccn3)[nH]2)cc1 | 97 | 58 | 91 | 95 |  |  | 94 | 79 | 120 | 124 | 90 | 118 | 95 | 92 |  |  |  |  |  | 
